We go through 1 sequence from PMC7862700, “An all-to-all approach to the identification of sequence-specific readers for epigenetic DNA modifications on cytosine”.

Common to all, as to assay: DAPPL (digital affinity profiling via proximity ligation, sequencing); 10 mM Tris-HCl pH 7.5, 50 mM NaCl, 1 mM DTT, 4% glycerol, room temperature, 30 min; GST-TFs on glutathione beads, 16-mer random dsDNA library, 0.1% formaldehyde crosslink after washing; high values mean tight binding
One assay deals with T1, FLI1 (Homo sapiens, UniProt Q01543 1-452).
T1 sequence: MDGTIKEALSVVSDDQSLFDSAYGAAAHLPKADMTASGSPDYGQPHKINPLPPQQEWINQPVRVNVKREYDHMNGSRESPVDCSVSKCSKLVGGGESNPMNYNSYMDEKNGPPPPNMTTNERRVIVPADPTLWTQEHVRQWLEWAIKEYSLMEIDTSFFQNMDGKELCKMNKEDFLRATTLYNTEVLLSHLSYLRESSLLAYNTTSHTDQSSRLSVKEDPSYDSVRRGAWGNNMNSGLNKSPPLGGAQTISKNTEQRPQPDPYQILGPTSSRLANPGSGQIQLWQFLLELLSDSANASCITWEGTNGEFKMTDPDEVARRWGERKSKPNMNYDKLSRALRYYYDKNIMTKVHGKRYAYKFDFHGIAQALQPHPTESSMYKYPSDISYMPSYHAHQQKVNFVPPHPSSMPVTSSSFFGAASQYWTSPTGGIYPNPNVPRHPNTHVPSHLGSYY
The following applies: protein: recombinant; tags: N-terminal GST; dsDNA, one strand shown. Summed up:
(§1)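 Pools were built from human transcription factors expressed in yeast as GST fusions, captured on glutathione beads and DNA-barcoded, along with a tag-only sample. Incubation with 200 nmole of a 16-mer random double-stranded DNA library lasted 30 min at room temperature in Tris/NaCl/DTT/glycerol buffer, and was followed by washing, 0.1% formaldehyde crosslinking, proximity ligation, PCR amplification and Illumina NextSeq500 sequencing. Binding signal is the quotient of each hexamer's read frequency for a factor and its frequency for the tag-only sample.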

The next assay has as its target T2, ELK1 (Homo sapiens, UniProt P19419 1-428).
T2 sequence: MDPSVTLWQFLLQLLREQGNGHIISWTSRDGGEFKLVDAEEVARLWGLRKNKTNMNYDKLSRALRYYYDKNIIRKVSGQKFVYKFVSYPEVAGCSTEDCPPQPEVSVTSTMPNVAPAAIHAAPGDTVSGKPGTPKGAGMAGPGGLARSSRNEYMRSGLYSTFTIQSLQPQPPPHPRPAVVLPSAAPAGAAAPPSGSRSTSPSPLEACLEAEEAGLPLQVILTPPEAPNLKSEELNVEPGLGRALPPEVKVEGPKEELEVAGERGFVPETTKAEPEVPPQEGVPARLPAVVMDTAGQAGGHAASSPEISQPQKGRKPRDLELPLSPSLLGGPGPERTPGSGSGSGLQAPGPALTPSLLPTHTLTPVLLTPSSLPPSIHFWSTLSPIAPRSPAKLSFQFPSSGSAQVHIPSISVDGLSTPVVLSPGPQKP
Particulars: protein: recombinant; tags: N-terminal GST; dsDNA, one strand shown. The gist of the method: as §1

For a further assay, the target named is T3, GABPA (Homo sapiens, UniProt Q06546 1-454).
T3 sequence: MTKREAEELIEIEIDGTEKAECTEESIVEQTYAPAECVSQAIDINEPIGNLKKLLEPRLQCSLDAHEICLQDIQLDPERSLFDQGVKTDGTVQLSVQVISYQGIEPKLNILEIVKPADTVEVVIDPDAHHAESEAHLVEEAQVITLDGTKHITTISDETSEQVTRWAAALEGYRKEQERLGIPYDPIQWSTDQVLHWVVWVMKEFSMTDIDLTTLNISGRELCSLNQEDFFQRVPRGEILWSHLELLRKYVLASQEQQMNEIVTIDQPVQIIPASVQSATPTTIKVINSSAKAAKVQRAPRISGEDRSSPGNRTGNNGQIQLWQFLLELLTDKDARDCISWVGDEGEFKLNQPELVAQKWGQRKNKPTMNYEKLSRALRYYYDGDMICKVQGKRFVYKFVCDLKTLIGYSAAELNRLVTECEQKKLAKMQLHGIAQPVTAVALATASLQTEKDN
The following applies: protein: recombinant; tags: N-terminal GST; dsDNA, one strand shown. The gist of the method: as §1

For a further assay, the target named is T4, ERG (Homo sapiens, UniProt P11308 1-479).
T4 sequence: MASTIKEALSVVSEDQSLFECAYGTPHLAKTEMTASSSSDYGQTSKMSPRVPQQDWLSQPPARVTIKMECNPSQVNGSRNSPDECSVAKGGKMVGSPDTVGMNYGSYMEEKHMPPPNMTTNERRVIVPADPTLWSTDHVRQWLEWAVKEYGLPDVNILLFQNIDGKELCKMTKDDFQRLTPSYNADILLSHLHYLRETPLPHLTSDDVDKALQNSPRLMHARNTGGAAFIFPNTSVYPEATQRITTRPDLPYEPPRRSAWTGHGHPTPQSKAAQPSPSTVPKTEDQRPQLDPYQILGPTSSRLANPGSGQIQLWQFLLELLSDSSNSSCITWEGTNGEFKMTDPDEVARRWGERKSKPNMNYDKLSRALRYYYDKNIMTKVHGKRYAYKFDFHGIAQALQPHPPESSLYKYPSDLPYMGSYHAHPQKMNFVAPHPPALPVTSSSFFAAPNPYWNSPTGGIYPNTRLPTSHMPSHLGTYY
Particulars: protein: recombinant; tags: N-terminal GST; dsDNA, one strand shown. Summed up: as §1

In a further assay the target is ELF1 (Homo sapiens, UniProt P32519 1-619). Particulars: protein: recombinant; tags: N-terminal GST; dsDNA, one strand shown. The gist of the method: as §1
A further assay deals with T5, EHF (Homo sapiens, UniProt Q9NZC4 1-300).
T5 sequence: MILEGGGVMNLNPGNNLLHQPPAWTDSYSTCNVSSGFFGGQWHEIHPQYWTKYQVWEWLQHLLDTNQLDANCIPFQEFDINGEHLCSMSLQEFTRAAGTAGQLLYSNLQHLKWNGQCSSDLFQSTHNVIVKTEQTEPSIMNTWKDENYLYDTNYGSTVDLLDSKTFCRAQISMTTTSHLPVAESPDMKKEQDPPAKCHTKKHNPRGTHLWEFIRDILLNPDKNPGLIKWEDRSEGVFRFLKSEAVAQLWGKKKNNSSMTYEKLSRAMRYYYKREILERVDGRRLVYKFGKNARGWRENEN
Particulars: protein: recombinant; tags: N-terminal GST; dsDNA, one strand shown. The gist of the method:
as §1

The target in a further assay is SPI1 (Homo sapiens, UniProt P17947 1-270). The following applies: protein: recombinant; tags: N-terminal GST; dsDNA, one strand shown. The gist of the method:
as §1

In a further assay the target is SPIB (Homo sapiens, UniProt Q01892 1-262). The following applies: protein: recombinant; tags: N-terminal GST; dsDNA, one strand shown. The gist of the method: as §1
The next assay addresses T6, ELK3 (Homo sapiens, UniProt P41970 1-407).
T6 sequence: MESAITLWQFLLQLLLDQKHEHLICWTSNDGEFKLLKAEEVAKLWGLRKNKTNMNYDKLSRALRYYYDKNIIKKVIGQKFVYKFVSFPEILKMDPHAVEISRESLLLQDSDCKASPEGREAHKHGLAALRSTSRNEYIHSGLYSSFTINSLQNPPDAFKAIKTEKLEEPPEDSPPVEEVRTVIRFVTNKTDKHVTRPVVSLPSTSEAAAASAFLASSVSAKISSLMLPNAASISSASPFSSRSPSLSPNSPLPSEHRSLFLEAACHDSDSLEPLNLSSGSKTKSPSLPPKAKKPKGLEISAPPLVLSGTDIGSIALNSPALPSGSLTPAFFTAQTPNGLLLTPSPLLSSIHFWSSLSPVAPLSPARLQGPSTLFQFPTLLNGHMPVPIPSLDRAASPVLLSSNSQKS
Particulars: protein: recombinant; tags: N-terminal GST; dsDNA, one strand shown. The gist of the method:
as §1

The next assay has as its target T7, FEV (Homo sapiens, UniProt Q99581 1-238).
T7 sequence: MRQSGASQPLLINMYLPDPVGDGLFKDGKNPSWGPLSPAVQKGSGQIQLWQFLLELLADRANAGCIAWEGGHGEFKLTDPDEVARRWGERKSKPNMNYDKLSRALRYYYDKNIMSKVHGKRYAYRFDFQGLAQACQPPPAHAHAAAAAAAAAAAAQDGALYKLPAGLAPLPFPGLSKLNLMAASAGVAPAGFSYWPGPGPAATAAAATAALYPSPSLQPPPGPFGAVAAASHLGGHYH
The following applies: protein: recombinant; tags: N-terminal GST; dsDNA, one strand shown. Summed up:
as §1

The next assay addresses ETV5 (Homo sapiens, UniProt P41161 1-510). Particulars: protein: recombinant; tags: N-terminal GST; dsDNA, one strand shown. Summed up: as §1
The target of the next assay is HSF1 (Homo sapiens, UniProt Q00613 1-529). The following applies: protein: recombinant; tags: N-terminal GST; chain copies: 3; dsDNA, one strand shown. Summed up: as §1
In a further assay the target is T8, SPIC (Homo sapiens, UniProt Q8N5J4 1-248).
T8 sequence: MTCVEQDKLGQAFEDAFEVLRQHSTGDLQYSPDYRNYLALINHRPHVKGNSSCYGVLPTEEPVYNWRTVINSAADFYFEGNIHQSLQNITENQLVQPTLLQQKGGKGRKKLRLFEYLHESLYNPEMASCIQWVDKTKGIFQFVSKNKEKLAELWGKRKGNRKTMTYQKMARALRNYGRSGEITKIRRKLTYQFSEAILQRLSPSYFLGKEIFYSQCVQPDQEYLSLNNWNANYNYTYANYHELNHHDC
Particulars: protein: recombinant; tags: N-terminal GST; dsDNA, one strand shown. The gist of the method: as §1

For a further assay, the target named is ELF4 (Homo sapiens, UniProt Q99607 1-663). Particulars: protein: recombinant; tags: N-terminal GST; dsDNA, one strand shown. The gist of the method: as §1
For a further assay, the target named is T9, ELK4 (Homo sapiens, UniProt P28324-2 1-405).
T9 sequence: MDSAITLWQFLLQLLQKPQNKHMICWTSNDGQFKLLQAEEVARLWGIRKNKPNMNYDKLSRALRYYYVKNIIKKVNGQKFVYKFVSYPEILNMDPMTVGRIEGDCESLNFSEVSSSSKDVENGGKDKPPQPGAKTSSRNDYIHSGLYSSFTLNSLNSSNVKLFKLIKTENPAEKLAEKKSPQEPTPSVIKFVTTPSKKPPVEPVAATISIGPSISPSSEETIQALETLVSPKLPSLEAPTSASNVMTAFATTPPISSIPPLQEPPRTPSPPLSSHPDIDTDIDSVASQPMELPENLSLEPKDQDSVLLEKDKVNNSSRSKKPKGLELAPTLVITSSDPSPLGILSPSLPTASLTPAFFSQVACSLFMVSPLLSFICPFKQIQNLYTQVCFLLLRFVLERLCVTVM
Particulars: protein: recombinant; tags: N-terminal GST; dsDNA, one strand shown. The gist of the method: as §1

In another assay the target is T10, ETV2 (Homo sapiens, UniProt O00321 1-342).
T10 sequence: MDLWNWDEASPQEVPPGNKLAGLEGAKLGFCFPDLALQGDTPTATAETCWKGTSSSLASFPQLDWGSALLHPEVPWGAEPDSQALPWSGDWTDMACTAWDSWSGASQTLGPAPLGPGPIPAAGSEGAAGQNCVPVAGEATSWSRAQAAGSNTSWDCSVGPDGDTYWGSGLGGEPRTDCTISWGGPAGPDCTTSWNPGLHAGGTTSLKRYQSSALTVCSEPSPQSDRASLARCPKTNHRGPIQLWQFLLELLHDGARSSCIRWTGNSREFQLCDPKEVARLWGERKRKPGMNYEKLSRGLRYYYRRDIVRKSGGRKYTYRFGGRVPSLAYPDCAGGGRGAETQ
The following applies: protein: recombinant; tags: N-terminal GST; dsDNA, one strand shown. Summed up:
as §1

The target of a further assay is T11, ELF3 (Homo sapiens, UniProt P78545 1-371).
T11 sequence: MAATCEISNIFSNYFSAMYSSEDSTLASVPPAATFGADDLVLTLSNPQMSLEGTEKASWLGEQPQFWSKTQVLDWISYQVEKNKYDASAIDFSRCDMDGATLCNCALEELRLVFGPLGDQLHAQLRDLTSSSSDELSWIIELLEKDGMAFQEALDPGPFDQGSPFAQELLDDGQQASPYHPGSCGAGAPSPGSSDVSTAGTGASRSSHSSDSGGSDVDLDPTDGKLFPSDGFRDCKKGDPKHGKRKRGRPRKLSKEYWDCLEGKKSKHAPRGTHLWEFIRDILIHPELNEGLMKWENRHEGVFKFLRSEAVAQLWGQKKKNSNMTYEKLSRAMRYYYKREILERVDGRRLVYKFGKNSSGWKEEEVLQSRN
The following applies: protein: recombinant; tags: N-terminal GST; dsDNA, one strand shown. The gist of the method:
as §1

For a further assay, the target named is CRX (Homo sapiens, UniProt O43186 1-299). Particulars: protein: recombinant; tags: N-terminal GST; dsDNA, one strand shown. Summed up:
as §1

The target in a further assay is ETV1 (Homo sapiens, UniProt P50549 1-477). The following applies: protein: recombinant; tags: N-terminal GST; dsDNA, one strand shown. Summed up: as §1
ETV1, sequence (P50549 whole entry): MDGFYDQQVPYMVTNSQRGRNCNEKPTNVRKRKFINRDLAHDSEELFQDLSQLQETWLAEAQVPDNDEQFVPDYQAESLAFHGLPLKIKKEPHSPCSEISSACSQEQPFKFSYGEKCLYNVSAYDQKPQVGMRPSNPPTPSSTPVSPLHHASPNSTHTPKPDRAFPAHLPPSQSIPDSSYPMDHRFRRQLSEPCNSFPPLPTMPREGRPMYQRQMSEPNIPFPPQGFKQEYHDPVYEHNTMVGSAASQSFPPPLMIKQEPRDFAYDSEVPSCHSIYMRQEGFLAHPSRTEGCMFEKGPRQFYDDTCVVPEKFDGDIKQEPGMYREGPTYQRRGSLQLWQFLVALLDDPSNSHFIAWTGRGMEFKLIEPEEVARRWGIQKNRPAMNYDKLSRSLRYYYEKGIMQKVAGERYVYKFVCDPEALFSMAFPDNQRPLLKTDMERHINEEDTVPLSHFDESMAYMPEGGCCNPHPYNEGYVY

HSF1, sequence (Q00613 whole entry): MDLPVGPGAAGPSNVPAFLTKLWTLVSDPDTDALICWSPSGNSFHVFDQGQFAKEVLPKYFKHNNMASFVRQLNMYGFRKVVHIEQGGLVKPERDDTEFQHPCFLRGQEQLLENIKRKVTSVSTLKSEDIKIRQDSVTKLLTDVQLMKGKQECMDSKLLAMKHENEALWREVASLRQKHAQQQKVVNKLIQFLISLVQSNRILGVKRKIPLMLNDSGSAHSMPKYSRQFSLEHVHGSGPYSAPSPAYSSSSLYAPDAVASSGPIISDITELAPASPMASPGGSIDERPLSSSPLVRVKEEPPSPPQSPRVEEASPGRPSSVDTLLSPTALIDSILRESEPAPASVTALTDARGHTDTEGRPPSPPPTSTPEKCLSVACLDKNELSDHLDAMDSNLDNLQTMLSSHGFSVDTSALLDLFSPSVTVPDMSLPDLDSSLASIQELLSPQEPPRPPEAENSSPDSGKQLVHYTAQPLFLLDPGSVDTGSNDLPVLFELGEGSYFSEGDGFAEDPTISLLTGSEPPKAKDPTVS
SPIB, sequence (Q01892 whole entry): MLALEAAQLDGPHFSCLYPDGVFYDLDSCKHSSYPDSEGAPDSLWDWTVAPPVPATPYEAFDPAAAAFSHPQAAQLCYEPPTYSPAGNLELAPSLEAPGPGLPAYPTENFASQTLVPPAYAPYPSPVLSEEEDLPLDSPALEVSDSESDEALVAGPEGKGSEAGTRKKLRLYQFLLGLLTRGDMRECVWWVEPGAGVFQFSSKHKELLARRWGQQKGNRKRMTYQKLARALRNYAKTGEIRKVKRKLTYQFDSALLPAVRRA
ELF1, sequence (P32519 whole entry): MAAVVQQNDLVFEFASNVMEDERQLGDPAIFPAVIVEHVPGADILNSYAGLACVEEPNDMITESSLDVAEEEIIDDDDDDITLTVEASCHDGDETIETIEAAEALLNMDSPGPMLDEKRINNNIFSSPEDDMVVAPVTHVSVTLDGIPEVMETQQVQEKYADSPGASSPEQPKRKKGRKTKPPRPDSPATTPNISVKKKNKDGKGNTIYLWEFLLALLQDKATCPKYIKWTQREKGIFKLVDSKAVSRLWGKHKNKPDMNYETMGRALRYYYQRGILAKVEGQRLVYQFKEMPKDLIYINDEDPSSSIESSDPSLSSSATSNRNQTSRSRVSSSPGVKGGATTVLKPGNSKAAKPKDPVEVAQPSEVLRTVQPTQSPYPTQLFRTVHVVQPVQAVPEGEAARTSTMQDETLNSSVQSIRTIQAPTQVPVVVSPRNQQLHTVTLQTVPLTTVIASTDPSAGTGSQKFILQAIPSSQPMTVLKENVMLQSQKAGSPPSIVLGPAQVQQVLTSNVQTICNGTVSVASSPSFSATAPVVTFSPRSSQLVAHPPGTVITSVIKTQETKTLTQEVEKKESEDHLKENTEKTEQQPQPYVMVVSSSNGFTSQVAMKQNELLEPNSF
CRX, sequence (O43186 whole entry): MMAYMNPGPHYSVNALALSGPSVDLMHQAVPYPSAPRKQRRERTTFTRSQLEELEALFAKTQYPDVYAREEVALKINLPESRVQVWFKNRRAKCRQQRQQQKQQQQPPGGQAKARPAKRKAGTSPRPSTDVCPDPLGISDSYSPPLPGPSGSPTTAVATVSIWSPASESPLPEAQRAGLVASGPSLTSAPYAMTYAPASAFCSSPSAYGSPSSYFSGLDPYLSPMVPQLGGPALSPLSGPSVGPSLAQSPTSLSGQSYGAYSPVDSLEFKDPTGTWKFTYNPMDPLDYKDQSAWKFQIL
ETV5, sequence (P41161 whole entry): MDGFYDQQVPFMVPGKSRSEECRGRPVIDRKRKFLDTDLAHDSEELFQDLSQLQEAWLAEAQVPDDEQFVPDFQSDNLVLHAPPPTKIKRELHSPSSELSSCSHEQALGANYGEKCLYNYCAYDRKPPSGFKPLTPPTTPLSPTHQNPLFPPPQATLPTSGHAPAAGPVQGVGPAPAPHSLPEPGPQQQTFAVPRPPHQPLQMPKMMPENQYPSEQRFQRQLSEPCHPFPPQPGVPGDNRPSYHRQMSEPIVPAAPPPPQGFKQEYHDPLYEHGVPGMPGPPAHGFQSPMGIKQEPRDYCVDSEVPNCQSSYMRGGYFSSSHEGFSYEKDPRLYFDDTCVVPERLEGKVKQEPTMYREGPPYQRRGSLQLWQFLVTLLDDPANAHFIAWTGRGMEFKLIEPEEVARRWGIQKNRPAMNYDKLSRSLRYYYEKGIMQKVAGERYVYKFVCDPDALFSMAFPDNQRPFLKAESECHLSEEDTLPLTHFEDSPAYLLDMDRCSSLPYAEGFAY
ELF4, sequence (Q99607 whole entry): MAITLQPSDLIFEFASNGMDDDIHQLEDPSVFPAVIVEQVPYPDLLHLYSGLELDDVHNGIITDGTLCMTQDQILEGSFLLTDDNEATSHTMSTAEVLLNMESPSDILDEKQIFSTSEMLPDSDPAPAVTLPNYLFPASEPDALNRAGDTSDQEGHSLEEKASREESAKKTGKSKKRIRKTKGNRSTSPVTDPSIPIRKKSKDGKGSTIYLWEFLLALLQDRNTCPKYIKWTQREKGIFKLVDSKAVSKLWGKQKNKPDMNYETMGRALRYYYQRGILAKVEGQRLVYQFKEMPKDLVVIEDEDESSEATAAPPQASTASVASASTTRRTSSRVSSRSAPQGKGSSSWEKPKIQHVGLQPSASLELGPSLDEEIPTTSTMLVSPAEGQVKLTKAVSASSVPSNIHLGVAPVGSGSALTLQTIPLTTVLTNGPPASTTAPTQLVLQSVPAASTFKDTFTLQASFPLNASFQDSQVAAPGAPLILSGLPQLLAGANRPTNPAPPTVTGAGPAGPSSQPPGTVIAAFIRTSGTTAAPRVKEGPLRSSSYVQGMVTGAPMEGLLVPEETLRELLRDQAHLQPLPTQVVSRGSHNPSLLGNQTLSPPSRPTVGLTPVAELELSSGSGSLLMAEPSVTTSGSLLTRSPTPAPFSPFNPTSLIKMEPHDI

As for TTTGTC, the binding signal was 1.35 fold enrichment (6-mer frequency, TF over GST control) with FLI1; 1.21 fold enrichment (6-mer frequency, TF over GST control) in the assay with ELK1; 1.19 fold enrichment (6-mer frequency, TF over GST control) with GABPA; 1.19 fold enrichment (6-mer frequency, TF over GST control) with ERG; 1.26 fold enrichment (6-mer frequency, TF over GST control) with ELF1; 1.24 fold enrichment (6-mer frequency, TF over GST control) in the assay with EHF. For the same sequence, the binding signal was 1.23 fold enrichment (6-mer frequency, TF over GST control) with SPI1; 1.16 fold enrichment (6-mer frequency, TF over GST control) in the assay with SPIB; 1.18 fold enrichment (6-mer frequency, TF over GST control) with ELK3; 1.19 fold enrichment (6-mer frequency, TF over GST control) with FEV; 1.15 fold enrichment (6-mer frequency, TF over GST control) with ETV5; 1.11 fold enrichment (6-mer frequency, TF over GST control) with HSF1. The binding signal is 1.16 fold enrichment (6-mer frequency, TF over GST control) with SPIC; 1.18 fold enrichment (6-mer frequency, TF over GST control) with ELF4; 1.23 fold enrichment (6-mer frequency, TF over GST control) in the assay with ELK4; 1.16 fold enrichment (6-mer frequency, TF over GST control) with ETV2; 1.27 fold enrichment (6-mer frequency, TF over GST control) with ELF3; 1.29 fold enrichment (6-mer frequency, TF over GST control) with CRX. Moreover, the binding signal with ETV1 was 1.14 fold enrichment (6-mer frequency, TF over GST control).
